KB-V1 MDR tox: KB-V1 MDR subline cytotoxicity. 400,000 tested, 3.4% active. KB-V1 MDR cells viability, CellTiter-Glo, 72 h. Potency, µM (top dose mostly 46.1 µM), hits mostly cytotoxic; also: nearly all actives have a fitted effect of over 60% in size
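Cytotoxicity toward P-gp-expressing KB-V1 cells was determined as loss of CellTiter-Glo luminescence after 72 h at 37 degrees C. Compounds were tested in quantitative HTS format across a concentration range, with curves fitted to normalized data.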
SW480 rerep: induces DNA re-replication in SW480 colon adenocarcinoma cells | SW480 DNA re-replication, Hoechst DNA content imaging, 48 h | Potency, µM (series often up to 46.1 µM), most hits filed as activators | 340,000 tested, 1.8% active | AID 624297; also: nearly all actives have a fitted effect of over 55% in size
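Image-based DNA-content assay: after two days of treatment, nuclei were labelled with the DNA dye Hoechst and imaged, and hits were compounds raising the count of nuclei showing high fluorescence intensity.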
MCF10A rereplic: inducers of DNA re-replication in MCF 10A breast cells. Potency, µM (series often up to 46.1 µM), actives largely listed as activators. 350,000 tested, 2.9% active. MCF 10A DNA re-replication, Hoechst nuclear intensity, 48 h; also: nearly all actives have a fitted effect of over 50% in size
HT1080-NT tox: kills 2HG-producing HT-1080-NT fibrosarcoma cells; HT-1080-NT fibrosarcoma viability, CellTiter-Glo ATP luminescence, 48 h; 360,000 tested, 1.6% active; AID 686970; Potency, µM (highest dose often 46.1 µM), actives largely listed as cytotoxic;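 also: NT is the 2HG producing partner of a matched IDH1 knockdown line; nearly all actives have a fitted effect of over 55% in size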
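Viability by CellTiter-Glo luminescence after 48 h compound exposure at 37C of HT-1080-NT cells (750/well, RPMI, 5% FBS). % activity scaled between DMSO wells and medium-only wells, then curve-fitted and categorized by curve class.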
HT1080 IDH1KD tx: toxicity to HT-1080 IDH1 knockdown cells (counter line) | 360,000 tested, 2% active | Potency, µM (highest dose often 46.1 µM), actives largely listed as cytotoxic | HT-1080 IDH1 knockdown viability, ATP luminescence, 48 h
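Cytotoxicity counter-line: IDH1KD HT-1080, 48 h, CellTiter-Glo. Curves classed by r2, magnitude and activity.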
KB-3-1 tox: kills parental KB-3-1 adenocarcinoma cells; 400,000 tested, 1.4% active; KB-3-1 viability, CellTiter-Glo ATP luminescence, 72 h; Potency, µM (series often up to 46.1 µM), hits mostly cytotoxic; also: nearly all actives have a fitted effect of over 60% in size
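Parental KB-3-1 adenocarcinoma cells in phenol-red-free DMEM with 10% FBS were pin-treated with compounds at several concentrations, incubated 72 h at 37 °C, and viability read by CellTiter-Glo luminescence; concentration-effect curves were fitted after normalization.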
Large screens that a line does not name were inactive. In the library only some 8% were active in any assay of this set; here they are far more common. Calls follow the shape of the dose curve; as a rule, active = well fitted curve in the direction sought with a large enough effect; inconclusive = small, poorly fitted or top-dose-only effect, or another doubt; inactive = no such curve, though single readings can be large; an effect the other way counts as inactive or inconclusive.

COc1ccc(NS(=O)(=O)c2cc(-c3cnc(C4CC4)o3)ccc2C)cc1	KB-V1 MDR tox inconclusive, SW480 rerep inconclusive, MCF10A rereplic 5.8µM, HT1080-NT tox inconclusive, HT1080 IDH1KD tx 21µM, KB-3-1 tox 13µM
COc1ccc(N(CC(=O)NCCSc2ccccc2)S(C)(=O)=O)cc1	KB-3-1 tox inconclusive
COc1ccc(C(=O)O/N=C(\N)c2ccccn2)cc1	HT1080-NT tox 13µM, HT1080 IDH1KD tx 16µM, KB-3-1 tox inconclusive
COC(=O)c1c(NC(NC(=O)C(C)C)C(Cl)(Cl)Cl)sc2c1CCC2 (stereo unspecified)	MCF10A rereplic inconclusive
CCOC(=O)c1cc(-c2ccc(C)cc2)n(CCC(=O)Nc2ccc(C(C)C)cc2)c1C	KB-V1 MDR tox inconclusive, KB-3-1 tox 18.4µM (no result: SW480 rerep, MCF10A rereplic, HT1080-NT tox, HT1080 IDH1KD tx)
COc1ccccc1N(CC(=O)NC(C)(C)C)C(=O)Cn1nnc(-c2ccc(C)o2)n1	KB-V1 MDR tox 2.3µM
CCOCCCNC(=O)/C(C#N)=C/c1cc(C)c(O)c(C)c1	SW480 rerep inconclusive, MCF10A rereplic 23µM
Cn1c(C(=O)N2CCCC(C(=O)NCc3cccs3)C2)cc2sccc21 (stereo unspecified)	none
CCSc1nc(CC)c2c(c1C#N)CCCC2	SW480 rerep 0.52µM
COc1ccc(CN2CCNC(=O)C2CC(=O)N(C)Cc2nccs2)cc1OC (stereo unspecified)	KB-V1 MDR tox inconclusive
COc1ccc(Cl)cc1NC(=O)CSc1nnc(-c2ccncc2)n1CC1CCCO1 (stereo unspecified)	none
CC1CCCCC1NC(=O)COC(=O)c1ccccc1NC(=O)c1ccco1 (stereo unspecified)	MCF10A rereplic inconclusive
CS(=O)(=O)N1N=C(c2ccco2)CC1c1ccco1 (stereo unspecified)	KB-V1 MDR tox inconclusive
Oc1ccccc1/C=N/NC(=S)NC1CC2CC1C1C=CCC21 (stereo unspecified)	KB-V1 MDR tox 21µM, SW480 rerep inconclusive, MCF10A rereplic 21µM, HT1080-NT tox inconclusive, HT1080 IDH1KD tx 8.2µM, KB-3-1 tox inconclusive
CCCCN(C(=O)/C=C/c1ccc(OC)cc1)C1CCS(=O)(=O)C1 (stereo unspecified)	KB-V1 MDR tox inconclusive
COc1ccc(/C=C/C(=O)Nc2ccccc2C)cc1S(=O)(=O)N1CCOCC1	HT1080-NT tox 13µM, KB-3-1 tox inconclusive
COc1ccc(NC(=O)c2cc3ccccc3cc2O)cc1	SW480 rerep inconclusive, MCF10A rereplic 4.61µM, HT1080-NT tox inconclusive, HT1080 IDH1KD tx inconclusive
O=C1c2ccsc2SCCN1Cc1ccc(Cl)cc1	none
CCCc1cc(=O)oc2cc(C)cc(OCC(=O)O)c12	none
OC[C@@H]1CN(Cc2ccco2)C[C@H](n2cnc3c(NC4CCC4)ncnc32)O1	none (no result: SW480 rerep, MCF10A rereplic)
O=C1N/C(=C/c2cccn2-c2ccccc2)C(=O)N1Cc1ccc(F)cc1	none
O=c1cc(CSc2nnc(-c3cccs3)n2Cc2ccccc2)nc2sc3ccccc3n12	KB-V1 MDR tox inconclusive, HT1080 IDH1KD tx 26µM
O=C1Nc2ccccc2/C1=N/N=C/c1cccc(O)c1	none
O=C(COC(=O)c1cccc(Br)c1)Nc1ccc2[nH]c(=O)[nH]c2c1	none
COc1ccc(C(=O)/C=C2/C(=O)Nc3ccccc32)cc1OC	SW480 rerep inconclusive, MCF10A rereplic 8.2µM
FC(F)(F)c1cc(-c2ccccc2)nc2cc(-c3ccccc3)nn12	none (no result: SW480 rerep, MCF10A rereplic, HT1080-NT tox, HT1080 IDH1KD tx)
